Among the data in PubChem BioAssay (Tox21) are Potency, activity change, positive = activation and outcome values, retold here.

Each structure is given as a SMILES string. Several values for one entry are separate records, joined by “and”; a condition that tells them apart may be missing. Identical values can stand only once. Results filed as inconclusive are left out. A structure can be active in one record and inactive in another. Activity calls are given as the source filed them. Unless noted, calls follow the shape of the dose curve; as a rule, active = well fitted curve in the direction sought with a large enough effect in the repeat runs; inconclusive = weak or mixed curves; inactive = no such curve, though single readings can be large; an effect the other way counts as inactive or inconclusive.

Test [1] is described as follows: qHTS assay to identify small molecule antagonists of the estrogen related receptor (ERR) signaling pathway from Tox21 library - cell viability counter screen (AID 1224834). Also: nearly all actives have a fitted effect of over 30% in size. Also: potency is read from the fitted curve at half-maximal effect. Summed up: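 Seeded ERR cells were rested 6 h at 37 C/5% CO2 before compounds, positive and negative controls or DMSO were added. Incubation continued for 17.5 h, and viability was then quantified by CellTiter-Fluor fluorescence.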
On the technique in general: In qHTS, concentration-response curves come from the screen itself.

Test [2] can be described thus: qHTS assay to identify small molecule agonists of the constitutive androstane receptor (CAR) signaling pathway - cell viability counter screen (AID 1224836). Also: nearly all actives have a fitted effect of over 45% in size. Summed up: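 Multiplexed viability check: HepG2-CYP2B6-hCAR cells, 15-point compound dosing, 0.75 uM PK11195 final, 23 h at 37 C, CellTiter-Fluor fluorescence.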
A short description of test [3]: qHTS assay to identify small molecule antagonists of the constitutive androstane receptor (CAR) signaling pathway - cell viability counter screen (AID 1224837). Also: nearly all actives have a fitted effect of over 45% in size. Summed up: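 To flag cytotoxic false antagonists, HepG2 hCAR/CYP2B6-2.2kb cells were treated 23 hr with 15-concentration compound series and 50 nM CITCO at 37 C/5% CO2; CellTiter-Fluor fluorescence was the measured end point.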

The nature of test [4]: qHTS assay to identify small molecule antagonists of the estrogen related receptor signaling pathway with the pleiotropic PPARgamma coactivator (PGC) from Tox21 10K library - cell viability counter screen (AID 1224840; active = well fitted cell-killing curve with a large enough effect in the repeat runs, not every such curve was filed as active; also: nearly all actives have a fitted effect of over 40% in size). Summed up:
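Seeded PGC/ERR cells (2,000/well, 6 h, 37 C/5% CO2) get compound by pin tool; 17.5 h incubation at 37 C; CellTiter-Fluor added, 30 min, fluorescence measured.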

Test [5] in a line: qHTS assay to identify small molecule antagonists of the estrogen related receptor signaling pathway with the pleiotropic PPARgamma coactivator (PGC) from Tox21 10K library (AID 1224841; call rule not given here; also: actives are mostly falling curves and most rising ones were filed inactive; nearly all actives have a fitted effect of over 50% in size). Summed up:
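Test chemicals dissolved in DMSO were applied to pre-incubated (6 h) PGC/ERR cells at 2,000 cells/well for an 18 h, 37 C treatment; reporter luminescence was then read using One-Glo.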

Test [6] in a line: qHTS assay to identify small molecule agonists of the estrogen related receptor signaling pathway with the pleiotropic PPARgamma coactivator (PGC) from Tox21 10K library (AID 1224842). Also: nearly all actives have a fitted effect of over 15% in size. Summed up:
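PGC/ERR reporter cell line, 2,000 cells per well, incubated 6 h at 37 C before 23 nL compound in DMSO was added. After 18 h at 37 C, One-Glo luminescence read following 30 min at room temperature.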

In test [7] the target is Thyrotropin receptor (Homo sapiens) (UniProt P16473). Kind of test: qHTS assay to identify small molecule agonists of the thyroid stimulating hormone receptor (TSHR) signaling pathway (AID 1224843; calls by dose curve; also: nearly all actives have a fitted effect of over 45% in size). Summed up: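 Agonist-mode screen: TSHR HEK293 cells received test chemicals for half an hour at room temperature, then HTRF cAMP detection reagents for one hour prior to fluorescence measurement. Each chemical ran as a 15-concentration series, triplicated.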

Test [8] can be described thus: qHTS assay to identify small molecule agonists of the hypoxia (HIF-1) signaling pathway - cell viability counter screen (AID 1224844; calls by dose curve; also: nearly all actives have a fitted effect of over 50% in size). Summed up:
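HRE-bla ME-180; 0.5% dFBS; cpd 17 h, 37C, 5% CO2; CellTiter-Glo lum., 30 min RT, post-FRET read, same wells.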

Test [9] is described as follows: qHTS assay to identify small molecule agonists of H2AX (AID 1224845; active = well fitted activation curve with a large enough effect in the signal ratio in the repeat runs, not every such curve was filed as active; the % refers to the signal ratio). Summed up: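 Wild-type CHO-K1 cells, plated overnight, exposed 3hr at 37C to 15 concentrations (0.76% DMSO final). Lysed, then HTRF anti-pH2AX (S139) cryptate and anti-H2AX-d2 antibodies, 24 hr room temperature; 665/620 nm emission read.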
The nature of test [10]: qHTS assay to identify small molecule agonists of H2AX - cell viability counter screen (AID 1224847; calls by dose curve; also: nearly all actives have a fitted effect of over 30% in size; also: potency is read from the fitted curve at half-maximal effect). Summed up: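 After overnight plating of 1000 CHO-K1 cells per well, a 15-concentration compound series was applied for 3 hr at 37C. Luminescence from CellTiter-Glo, read following 30 min at room temperature, reflected cell viability.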
A short description of test [11]: qHTS assay to identify small molecule antagonists of the estrogen related receptor (ERR) signaling pathway from Tox21 library (AID 1224848). Also: nearly all actives have a fitted effect of over 50% in size. Summed up:
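Quantitative high-throughput format: ERR reporter cells (2,000/well) pre-incubated 6 h, treated 18 h at 37 C with compounds in DMSO alongside positive and negative controls, then read by ONE-Glo luminescence.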

Test [12] can be described thus: qHTS assay to identify small molecule agonists of the estrogen related receptor (ERR) signaling pathway from Tox21 library (AID 1224849; calls by dose curve; also: nearly all actives have a fitted effect of over 15% in size). As to conditions: ERR reporter cell line, ONE-Glo luciferase, 18 h. Summed up: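 Tox21 compounds tested for ERR agonism in an NTP reporter cell line: 18 h treatment at 37 C, then ONE-Glo luminescence.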
Test [13] in a line: qHTS RealTime-Glo MT Cell Viability Assay in HepG2 cells - 24 hour (AID 1224867). Also: nearly all actives have a fitted effect of over 50% in size. Summed up: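 Cells + NanoLuc/prosubstrate dispensed (600 cells/well) → 5 h at 37 C/5% CO2 → compounds in DMSO transferred → 40 h incubation at 37 C, luminescence read at 0, 8, 16, 24, 32, 40 h.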
Test [14] in a line: qHTS RealTime-Glo MT Cell Viability Assay in HEK293 cells - 32 hour (AID 1224868). Summed up: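 Tox21 10K qHTS, HEK293, 600 cells/well, RealTime-Glo reagent co-dispensed with cells; 5 h preincubation, compound by pintool, 37 C, luminescence at 0–40 h.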
A short description of test [15]: A CellTox Green Cytotoxicity Assay to monitor cytotoxicity in HEK293 cells - 0 hour (AID 1224869). Also: nearly all actives have a fitted effect of over 50% in size. Summed up:
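Tox21 screen in HEK293: membrane-impermeant cyanine dye fluoresces on binding dead-cell DNA; compound pinned 5 h post-seeding, plates held at 37 C, signal read repeatedly through 40 h.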

The nature of test [16]: qHTS assay to identify small molecule agonists of the hypoxia (HIF-1) signaling pathway (AID 1224846; active = well fitted activation curve with a large enough effect in the signal ratio in the repeat runs, not every such curve was filed as active; the % refers to the signal ratio). Summed up: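 Reporter induction in HRE-bla ME-180 cells is taken as agonism: cells sit 5 hrs after plating, receive compounds or DMSO only, incubate 17 hrs at 37C under 5% CO2, and are loaded with CCF4-AM for beta-lactamase FRET measurement.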
The target in test [17] is Luciferin 4-monooxygenase (Photinus pyralis) (UniProt P08659). As to the kind of experiment: qHTS assay to identify small molecule inhibitors of firefly luciferase (AID 1224835). Also: nearly all actives have a fitted effect of over 25% in size. Also: potency is read from the fitted curve at half-maximal effect. Summed up: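 Biochemical qHTS: compounds run as interplate titrations against purified firefly enzyme, with D-luciferin and ATP each at its KM concentration. Light output recorded by CCD imaging.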

Test [18] addresses Nuclear receptor subfamily 1 group I member 3 (Homo sapiens) (UniProt Q14994). Kind of test: qHTS assay to identify small molecule agonists of the constitutive androstane receptor (CAR) signaling pathway (AID 1224839). Also: nearly all actives have a fitted effect of over 15% in size. Also: potency is read from the fitted curve at half-maximal effect.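 As to activation: HepG2 cells stably carrying human CAR and a CYP2B6 luciferase reporter.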 Summed up: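 Using human hepatoma HepG2 cells engineered with hCAR and a CYP2B6-2.2kb reporter, 15-concentration compound series were incubated 24 h alongside PK11195 at 0.75 uM final, with luminescence quantified afterwards.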

The target is the same in test [19]. Kind of test: qHTS assay to identify small molecule antagonists of the constitutive androstane receptor (CAR) signaling pathway (AID 1224838).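 Also: HepG2 cells stably expressing hCAR with CYP2B6 luciferase reporter stimulated by CITCO; nearly all actives have a fitted effect of over 40% in size.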 Summed up: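 Human hepatoma HepG2 cells expressing hCAR and a CYP2B6 promoter (2.2 kb) luciferase construct; compound titration (15 points) with 50 nM CITCO final, 24 h at 37 C/5% CO2; luminescence via ONE-Glo after 30 min at room temperature.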
% is scaled to controls: 0 for no effect and ±100 for the full control effect.

Chain of Thyrotropin receptor (Homo sapiens) (P16473 whole entry, looked up): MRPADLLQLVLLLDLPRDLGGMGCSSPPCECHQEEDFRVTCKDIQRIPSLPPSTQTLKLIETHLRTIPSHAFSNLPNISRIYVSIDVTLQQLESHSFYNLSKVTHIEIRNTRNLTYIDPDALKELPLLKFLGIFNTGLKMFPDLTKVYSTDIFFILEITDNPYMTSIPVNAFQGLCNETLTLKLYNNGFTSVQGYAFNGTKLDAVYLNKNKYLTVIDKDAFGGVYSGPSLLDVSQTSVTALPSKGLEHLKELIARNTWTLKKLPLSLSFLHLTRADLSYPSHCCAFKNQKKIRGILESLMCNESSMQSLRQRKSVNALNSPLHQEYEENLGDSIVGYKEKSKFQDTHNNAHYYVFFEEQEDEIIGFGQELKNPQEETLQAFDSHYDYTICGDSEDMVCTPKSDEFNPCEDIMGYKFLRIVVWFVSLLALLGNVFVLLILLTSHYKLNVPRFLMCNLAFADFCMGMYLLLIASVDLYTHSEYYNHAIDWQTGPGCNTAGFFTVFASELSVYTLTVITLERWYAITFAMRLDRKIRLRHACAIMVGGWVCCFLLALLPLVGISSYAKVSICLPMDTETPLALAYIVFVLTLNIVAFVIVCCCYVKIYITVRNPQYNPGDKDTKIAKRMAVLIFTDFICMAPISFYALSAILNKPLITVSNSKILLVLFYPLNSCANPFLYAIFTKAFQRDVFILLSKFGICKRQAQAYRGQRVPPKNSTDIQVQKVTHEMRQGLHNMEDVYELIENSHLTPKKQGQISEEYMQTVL
Chain of Luciferin 4-monooxygenase (Photinus pyralis) (P08659 whole entry, looked up): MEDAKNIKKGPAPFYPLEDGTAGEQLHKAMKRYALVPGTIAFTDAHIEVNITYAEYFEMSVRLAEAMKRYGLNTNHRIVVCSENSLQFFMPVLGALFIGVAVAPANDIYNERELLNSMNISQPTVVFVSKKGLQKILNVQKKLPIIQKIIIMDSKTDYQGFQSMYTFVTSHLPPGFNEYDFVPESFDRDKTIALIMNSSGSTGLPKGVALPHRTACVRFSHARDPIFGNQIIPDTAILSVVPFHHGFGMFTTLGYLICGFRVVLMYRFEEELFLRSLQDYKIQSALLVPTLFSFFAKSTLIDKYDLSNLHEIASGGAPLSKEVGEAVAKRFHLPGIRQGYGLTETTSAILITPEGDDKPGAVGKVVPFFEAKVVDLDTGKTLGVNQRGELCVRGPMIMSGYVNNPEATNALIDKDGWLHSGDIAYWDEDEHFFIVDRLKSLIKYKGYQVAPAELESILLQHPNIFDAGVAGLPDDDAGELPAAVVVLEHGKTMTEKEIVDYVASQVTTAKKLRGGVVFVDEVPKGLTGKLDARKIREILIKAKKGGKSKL
Chain of Nuclear receptor subfamily 1 group I member 3 (Homo sapiens) (Q14994 whole entry, looked up): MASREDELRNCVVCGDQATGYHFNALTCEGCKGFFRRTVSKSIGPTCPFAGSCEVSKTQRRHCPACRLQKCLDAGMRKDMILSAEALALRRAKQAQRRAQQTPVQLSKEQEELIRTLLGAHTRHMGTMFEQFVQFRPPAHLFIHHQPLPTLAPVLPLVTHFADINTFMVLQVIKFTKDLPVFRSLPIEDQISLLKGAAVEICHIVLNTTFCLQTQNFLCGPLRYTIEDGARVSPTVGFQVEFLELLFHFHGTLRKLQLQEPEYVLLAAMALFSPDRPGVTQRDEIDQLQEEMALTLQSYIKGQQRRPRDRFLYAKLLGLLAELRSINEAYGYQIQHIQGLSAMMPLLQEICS

In the case of `CCCCCCCCCC(=O)O`, the Potency result in test [1], in [2], in [3], in test [4], in [5] and in test [6] was “inactive” in each case. For the same molecule, the Potency entry in [7], in test [8], in test [9], in test [10], in test [11] and in test [13] was “inactive” each time. In addition, the Potency result in [14] and in test [15] was “inactive” each time. Further, the activity change, positive = activation in test [12] (at 92.4 µM (top of the series)) was -1.8% (inactive) and -5.57% (inactive).

On to `CC(C)n1c(/C=C/[C@@H](O)C[C@@H](O)CC(=O)O)c(-c2ccc(F)cc2)c2ccccc21`, for which the Potency result in [1], in [2], in test [4], in test [8], in test [9] and in test [10] was “inactive” each time. The Potency result in test [13], in test [14] and in [15] was “inactive” in each case. Moreover, the call in [16] was inactive.

`OCCOCCOCCOCCO`: the Potency entry in [1], in test [17], in test [2], in [4], in test [7] and in test [8] was “inactive” throughout. The Potency entry in test [9], in test [10], in [13] and in test [14] was “inactive” each time.

Regarding `Clc1cc(Cl)c(Cl)cc1Cl`, the Potency entry in test [1], in [17], in test [2], in test [4], in test [5] and in test [6] was “inactive” each time. The Potency entry in [8], in test [9], in test [10], in test [11], in test [13] and in [14] was “inactive” in each case. For the same molecule, the Potency result in [15] is “inactive”. Besides, the activity change, positive = activation in test [12] (at 92.4 µM (top of the series)) was 6.69% (inactive) and 12.5% (inactive).

Regarding `O=[N+]([O-])c1cc(N(CCO)CCO)ccc1NCCO`, the Potency in test [1] was 48.5 µM (active); in [17], 28.2 µM (active) and 39.9 µM (active); in test [10], 50.4 µM (active) and 50.5 µM (active). For the same molecule, the Potency entry in test [3], in test [4], in test [8], in test [13], in [14] and in [15] was “inactive” in each case. Moreover, the molecule was classed as inactive in test [16].

For the molecule `O=S(=O)(Oc1ccc(Cl)cc1Cl)c1ccccc1`, the Potency entry in [1], in test [2], in test [4], in test [5], in test [7] and in [8] was “inactive” throughout. The Potency entry in [9], in [11], in test [13], in test [14] and in test [15] was “inactive” throughout. Also, the Potency in [17] was 79.6 µM (active); in test [18], 15.6 µM (active) and 48.6 µM (active). Moreover, the activity change, positive = activation in test [12] (at 92.4 µM (top of the series)) is -20% (inactive) and 8.74% (inactive).

For the molecule `O=C(c1cc(O)c(O)c(O)c1)c1ccc(O)c(O)c1O`, in test [1], the Potency was 54.3 µM (active) and 54.5 µM (active). The Potency result in test [2], in test [3], in test [19], in [18], in [4] and in test [5] was “inactive” throughout. In addition, the Potency entry in test [6], in [8], in test [11], in test [13] and in [14] was “inactive” in each case. The result in test [16] was inactive. The activity change, positive = activation is -6.33% (inactive) in test [12] (at 42.5 µM (top of the series)); -10.5% (inactive) and -15.9% (inactive) in [12] (at 92.4 µM (top of the series)).

As for `CCOC(=O)/C=C\C(=O)OCC`, the Potency entry in test [1], in test [17], in test [2], in [4], in test [5] and in test [6] was “inactive” in each case. The Potency entry in test [7], in test [8], in test [9], in test [11], in test [13] and in test [14] was “inactive” throughout. In test [15], the Potency result was “inactive”. In addition, in [16], the call was inactive. The activity change, positive = activation in test [12] (at 92.4 µM (top of the series)) is 1.73% (inactive) and 0.529% (active).

With `C=CC(=O)OCCCCCCCC(C)C`, the Potency result in test [1], in test [17], in test [2], in [18], in test [4] and in test [7] was “inactive” throughout. The Potency entry in test [8], in [9], in test [10], in test [13] and in test [14] was “inactive” throughout. In addition, the outcome in [16] was inactive.
